We go through 15 molecules from PubChem BioAssay.

Holding throughout (experiment): BK channel mutant inhibitors and activators – cell-based, U2OS BacMam, thallium flux, beta subunits, selectivity assay, profiling panel (AID 1259406);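 note: initial slope of Thallos dye fluorescence rise after thallium is added; log ratio against the mean of 0.3% DMSO vehicle wells on the same plate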
The test system of assay [1] is F380Y. Conditions: U2OS BacMam BK variants, at 30 µM.
Assay [2] relates to F380Y/beta1. Conditions: U2OS BacMam BK variants, at 30 µM.
Assay [3] has as its system F380Y/beta2Delta. Conditions: U2OS BacMam BK variants, at 30 µM.
Assay [4] has as its system F380Y/beta4. Conditions: U2OS BacMam BK variants, at 30 µM.
Assay [5] addresses Calcium-activated potassium channel subunit alpha-1 (Homo sapiens) + Leucine-rich repeat-containing protein 26 (Homo sapiens) (UniProt Q12791+Q2I0M4). The note with it: U2OS BacMam BK variants, F380Y/Slo1WT/gamma1, at 30 µM.
Assay [6] relates to R275C. The note with it: U2OS BacMam BK variants, at 30 µM.
Assay [7] deals with R275C/beta1. The note with it: U2OS BacMam BK variants, at 30 µM.
Assay [8] deals with R275C/beta2Delta. The note with it: U2OS BacMam BK variants, at 30 µM.
Assay [9] deals with R275C/beta4. Conditions: U2OS BacMam BK variants, at 30 µM.
Assay [10] concerns R275C/Slo1WT/beta2. The note with it: U2OS BacMam BK variants, at 30 µM.

Values without a mark were called inactive. Activity calls are given as the source filed them.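 Rule for the calls: active = thallium flux through the channel raised or lowered by more than 3 SD from vehicle-only wells, actives on both sides; inactive = the rest.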

Calcium-activated potassium channel subunit alpha-1 (Homo sapiens) + Leucine-rich repeat-containing protein 26 (Homo sapiens), sequence (Q2I0M4 whole entry, looked up, one chain of several): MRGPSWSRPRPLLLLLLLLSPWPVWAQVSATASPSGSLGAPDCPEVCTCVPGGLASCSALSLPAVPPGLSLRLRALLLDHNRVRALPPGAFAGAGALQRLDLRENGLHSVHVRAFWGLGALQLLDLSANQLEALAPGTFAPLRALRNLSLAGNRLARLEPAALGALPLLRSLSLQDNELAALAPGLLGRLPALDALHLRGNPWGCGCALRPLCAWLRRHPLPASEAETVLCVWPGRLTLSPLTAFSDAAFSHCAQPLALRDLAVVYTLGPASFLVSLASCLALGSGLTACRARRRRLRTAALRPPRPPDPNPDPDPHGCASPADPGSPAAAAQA

`Cc1ccc(C(C)NC(=O)c2ccc(Cl)c(Cl)c2)c(C)c1` (stereo not given): the log fold change Tl+ flux in assay [1] is -0.0383; in assay [2], -0.0447; in assay [3], -0.0218; in [4], -5.9e-05; in assay [5], -0.119 (active); in [6], -0.0401. Further, the log fold change Tl+ flux was 0.0121 in [7], -0.00757 in [8], 0.00443 in assay [9] and -0.0265 in [10].

For the molecule `O=S(=O)(Cc1nc(-c2ccc3c(c2)OCCO3)cs1)c1ccccn1`, the log fold change Tl+ flux was -0.0443 in [1]; -0.0373 in assay [2]; 0.0231 in [3]; -0.00916 in [4]; -0.0733 in assay [5]; -0.0303 in assay [6]. Moreover, the log fold change Tl+ flux in assay [7] was -0.0291; in [8], 0.0317; in [9], -0.00702; in [10], -0.0322.

In the case of `O=S(=O)(c1ccc(-c2cc(C(F)(F)F)on2)s1)N1CCc2c([nH]c3ccc(F)cc23)C1`, the log fold change Tl+ flux in assay [1] was 0.0233; in assay [2] it was 0.0471; in assay [3] it was 0.0355; in assay [4], 0.0473; in assay [5], 0.0308; in [6], 0.0283. Moreover, the log fold change Tl+ flux in assay [7] was -0.0189; in assay [8], 0.0168; in [9], -0.00429; in assay [10], 0.00527.

Consider `Cc1ccc(S(=O)(=O)Oc2c(Cc3ccccc3)c(=O)n(C)c3ccccc23)cc1`, for which the log fold change Tl+ flux in [1] is -0.047; in assay [2], -0.00429; in assay [3] it was -0.0297; in assay [4] it was 0.0237; in assay [5] it was -0.018; in assay [6], -0.0579. In addition, the log fold change Tl+ flux in assay [7] is -0.0357; in assay [8], -0.0097; in assay [9] it was -0.0625; in assay [10], 0.0422.

As to `NC(Cc1ccc(OCc2ncc(C(F)(F)F)cc2Cl)cc1)=NOC(=O)c1ccccc1`, the log fold change Tl+ flux is 0.0193 in assay [1]; -0.00621 in assay [2]; 0.00968 in assay [3]; -0.0023 in assay [4]; -0.00749 in assay [5]; 0.0533 in assay [6]. Moreover, the log fold change Tl+ flux was 0.0113 in [7], 0.000291 in assay [8], 0.00465 in assay [9] and 0.0382 in assay [10].

Regarding `Cc1cc(C)c2cc(C(=O)Nc3ccccc3SCc3cccc(Cl)c3F)[nH]c2c1`, the log fold change Tl+ flux in [1] was 0.0408; in [2], 0.0143; in [3], 0.00341; in assay [4], -0.00891; in assay [5], -0.00142; in assay [6], 0.000963. Besides, the log fold change Tl+ flux was 0.041 in [7], 0.02 in assay [8], 0.00151 in [9] and 0.025 in [10].

Turning to `COC(=O)C1=C(C)NC(C)=C(C(=O)OC)C1c1ccccc1`, the log fold change Tl+ flux in [1] was -0.0145; in assay [2], 0.00442; in [3] it was -0.0123; in assay [4], 0.0301; in assay [5], 0.0229; in assay [6] it was 0.00578. For the same molecule, the log fold change Tl+ flux in assay [7] is 0.033; in assay [8], -0.018; in assay [9], 0.0507; in assay [10], 0.0172.

For the molecule `COc1ccc(C(=O)NNC(=O)c2c(OC)cc(C(F)(F)F)cc2C(F)(F)F)cc1`, the log fold change Tl+ flux in [1] was 0.044; in assay [2], 0.017; in [3] it was -0.00926; in [4] it was 0.0361; in [5], 0.00672; in [6], 0.0148. Further, the log fold change Tl+ flux in assay [7] is 0.0608; in assay [8], 0.00715; in assay [9] it was 0.021; in assay [10] it was 0.015.

On to `Cc1ccc(C(=O)Cn2cc([N+](=O)[O-])nc2C)cc1`, for which the log fold change Tl+ flux in [1] is -0.00237; in [2] it was -0.0164; in assay [3], 0.0463; in assay [4] it was -0.00425; in assay [5], -0.043; in [6] it was 0.00593. Also, the log fold change Tl+ flux is 0.0164 in assay [7], -0.0174 in assay [8], 0.0383 in assay [9] and 0.0674 in assay [10].

Regarding `COc1ccccc1NC(=S)NNC(=O)CSc1ccccc1[N+](=O)[O-]`, the log fold change Tl+ flux in assay [1] was 0.0388; in [2] it was 0.0156; in assay [3], 0.0403; in assay [4] it was 0.0916; in assay [5] it was 0.0332; in assay [6], -0.0193. Besides, the log fold change Tl+ flux in assay [7] was 0.0469; in assay [8], 0.064; in assay [9], 0.00382; in assay [10], -0.0222.

Turning to `CCOC(=O)C(C)Oc1ccc(NS(=O)(=O)c2cc(OC)ccc2OC)cc1Cl` (stereo not given), the log fold change Tl+ flux in [1] is -0.0459; in assay [2], -0.0343; in assay [3], -0.0957; in assay [4], -0.104 (active); in assay [5] it was -0.0848; in assay [6], -0.0618. Moreover, the log fold change Tl+ flux in assay [7] was 0.0118; in assay [8], -0.0738; in assay [9] it was -0.0156; in assay [10] it was -0.0391.

As for `COc1ccc(CCNC(=O)c2ccccc2NC(=O)c2ccccc2C)cc1OC`, the log fold change Tl+ flux in [1] was -0.0118; in [2] it was -0.0452; in assay [3] it was -0.0544; in assay [4], -0.615 (active); in assay [5], -0.381 (active); in [6], -1.01 (active). Moreover, the log fold change Tl+ flux in assay [7] is -0.839 (active); in [8] it was -0.31 (active); in assay [9], -0.582 (active); in assay [10], -0.267 (active).

As for `O=C(CC1SC(=NC2CC3C=CC2C3)NC1=O)Nc1ccccc1Cl` (stereo not given), the log fold change Tl+ flux in assay [1] is 0.0694; in [2], 0.0502; in assay [3], 0.0241; in assay [4], -0.0131; in assay [5], -0.0156; in assay [6], 0.0384. In addition, the log fold change Tl+ flux in [7] was 0.0688; in assay [8] it was 0.032; in [9], 0.0398; in [10], -0.0439.

Turning to `Cn1c(C(F)(F)F)nnc1S(=O)(=O)Cc1ccc(-c2csnn2)cc1`, the log fold change Tl+ flux in assay [1] is 0.0645; in assay [2] it was 0.0098; in assay [3], 0.0485; in assay [4] it was 0.114 (active); in [5], 0.00754; in assay [6] it was 0.0229. For the same molecule, the log fold change Tl+ flux is -0.0587 in assay [7], 0.0374 in assay [8], -0.0154 in [9] and -0.0301 in assay [10].

For `N#CC(CCC(=O)O)(CCC(=O)O)S(=O)(=O)c1ccccc1`, the log fold change Tl+ flux in [1] was 0.0317; in assay [2], 0.000152; in assay [3] it was -0.0465; in assay [4], -0.00447; in assay [5], 0.0235; in assay [6], 0.0374. In addition, the log fold change Tl+ flux in assay [7] is 0.0216; in [8], 0.0211; in assay [9], -0.014; in assay [10], 0.0459.
